# Data published in PubChem BioAssay AID1117267 (The Scripps Research Institute Molecular Screening Center, 2014).
# Screen size: about 92,000 compounds; about 1,200 (1.3%) were called active.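 Rule for the calls: active = activation above the mean of all tested compounds plus 3 SD (cut at about 9.5% in these data); inactive = the rest.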 The entries come from a sample that favours actives as a whole.
# Assay: compounds raising TTR promoter-driven luciferase – cell-based, luminescence, SH-SY5Y, TTR promoter Gaussia luciferase, primary screen (AID 1117267);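 note: cells exposed to compounds for one day before reading; 0% = median of all test compound wells on the plate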
# Conditions: at 16.7 µM, stronger effect = higher value, 100% = recombinant luciferase protein wells
row,Compound,activation
1,O=C(CCc1nnc(CCCCc2ccccc2)o1)NC(c1cccnc1)C(F)(F)F (stereo not drawn),-0.47% (inactive)
2,O=C(O/N=C(/c1ccccc1)c1ccncc1)c1ccccc1[N+](=O)[O-],-1% (inactive)
3,Cc1ccccc1/[N+]([O-])=C/c1ccncc1,11% (active)
4,Cc1cccc(C)c1NC(=O)CN1C(=O)C(C)Oc2ccccc21 (stereo not drawn),15.3% (active)
5,O=c1ccnc(Nc2ccc(Cl)cc2)[nH]1,1.51% (inactive)
6,CC(=O)OCc1cc(=O)n(C)c(=O)n1C,1.42% (inactive)
7,COc1ccc(CCNC(=O)C(Sc2ccccn2)c2ccccc2)cc1OC (stereo not drawn),1% (inactive)
8,Cc1cccc(OCCCC(=O)Nc2ccc(S(=O)(=O)N3CCCC3)cc2)c1,-3.27% (inactive)
9,O=C1NC(=Nc2ccc(Cl)cc2)SC1Cc1cccc(Cl)c1Cl (stereo not drawn),-2.63% (inactive)
10,Nc1nc(SCC(=O)Nc2ccc(Cl)c([N+](=O)[O-])c2)n[nH]1,9.76% (active)
11,Cc1nc(N2CCOCC2)sc1C(=O)NN,-0.39% (inactive)
12,COc1ccc(S(=O)(=O)N(CC(=O)N/N=C/c2ccccc2C(=O)O)c2ccccc2OC)cc1,-0.82% (inactive)
13,Cc1ccc(C(=O)Nc2c(C#N)c(C)c(C)n2Cc2ccccc2)cc1,0.67% (inactive)
14,CC(C)N(C(=O)[C@H]1C[C@H](CC(=O)NCCC2=CCCCC2)C(=O)N2CCc3c([nH]c4cc(CCC(=O)N(C)C)ccc34)[C@]12C)C(C)C,-0.83% (inactive)
15,O=C(NNC1=NCCC1)c1cccc(S(=O)(=O)N2CCCCC2)c1,12% (active)
16,CCc1ccccc1OCC(=O)Nc1ccc(C)c(S(=O)(=O)N2CCCCCC2)c1,-2% (inactive)
17,C=CCN(Cc1nc(-c2cc(OC)c3c(c2)OCO3)oc1C)C1CCS(=O)(=O)C1 (stereo not drawn),-0.47% (inactive)
18,CN(C)CCNC(=O)Cc1ccc([N+](=O)[O-])cc1,0.61% (inactive)
19,Cc1cccc(NC(=O)c2cccc(C(F)(F)F)c2)c1,0.86% (inactive)
20,CCOC(=O)c1c(C)oc2cc(Sc3ccccc3)c(O)c(O)c12,-2.74% (inactive)

row,Compound,activation
1,NC(=O)C1(Nc2ccccc2Cl)CCCC1,-2.76% (inactive)
2,O=S(=O)(NCCc1ccccc1)c1ccccc1,0.09% (inactive)
3,CC1CCN(S(=O)(=O)c2ccc(S(=O)(=O)NCc3cccnc3)cc2)CC1,1.06% (inactive)
4,Cn1c(=O)c2c(ncn2CC(=O)N2CCN(c3ccccc3)CC2)n(C)c1=O,3.74% (inactive)
5,O=C(Nc1ccccc1C(=O)N1CCCCCC1)c1ccccc1Cl,21.4% (active)
6,CCOC(=O)C1=C(O)CSC1=Nc1cccc(Cl)c1,-2.26% (inactive)
7,Cc1cccc(C(=O)OC(C)CN2CCCC2)c1 (stereo not drawn),2.07% (inactive)
8,Cc1cc(C)n2ncc(C(=O)Nc3ccc4c(c3)OCCO4)c2n1,2.76% (inactive)
9,CCCCCCNS(=O)(=O)c1ccccc1Br,-0.76% (inactive)
10,Cc1ccc(C(=O)NCCNC(=O)c2cnccn2)cc1,-0.47% (inactive)
11,CCC(C)[C@H]1COCCS(=O)(=O)N1Cc1ccc(C)cc1 (stereo partly drawn),1.12% (inactive)
12,C[C@H](NC(=O)C1CCN(S(=O)(=O)c2ccccc2)CC1)C(=O)NCc1ccccc1,10.2% (active)
13,COc1cc2c(=O)n(C)c3ccccc3c2cc1OC,-0.16% (inactive)
14,O=C1CCN(Cc2ccc([N+](=O)[O-])cc2)CCN1[C@H](CO)Cc1ccccc1,-6.98% (inactive)
15,CCOC(=O)c1cc(-c2ccc(Cl)s2)nc2c1c(C)nn2C,15.8% (active)
16,O=C(CSc1nc2cccc(F)c2c(=O)n1-c1ccccc1)Nc1ccc2c(c1)CCC2,-1.17% (inactive)
17,COC(=O)[C@]12C[C@H](CC(=O)NCc3cccs3)C(=O)N(CCc3ccc(OC)c(OC)c3)C1=C[C@H](C(C)C)O[C@@H]2C1CC1,-0.36% (inactive)
18,O=C(c1cc(S(=O)(=O)N2CCOCC2)ccc1Cl)N1CCOCC1,2.72% (inactive)
19,COc1ccc(-c2oc3ncn(Cc4ccco4)c(=N)c3c2-c2ccc(OC)cc2)cc1,11.8% (active)
20,Cc1c(NS(=O)(=O)c2ccc(NC3CCCC3)c([N+](=O)[O-])c2)c(=O)n(-c2ccccc2)n1C,12.5% (active)

row,Compound,activation
1,COc1ccccc1C(=O)NC(=S)Nc1ccccc1N1CCCCC1,1.44% (inactive)
2,O=S(=O)(NCCCN1CCOCC1)c1ccc(F)c(Cl)c1,14.3% (active)
3,O=C(NCc1cccc(C(F)(F)F)c1)c1cccc(S(=O)(=O)N2CCN(Cc3ccccc3)CC2)c1,-1.01% (inactive)
4,O=C(Nc1cccc(O)c1)c1ccc(C(=O)c2ccccc2)o1,15.8% (active)
5,COc1cc(/C=N/N2CCN(c3ccccc3)CC2)ccc1OC(C)=O,1.16% (inactive)
6,COc1ccc2c(CC(=O)OCC(=O)NC(N)=O)coc2c1,1.14% (inactive)
7,COc1ccc(CCOC(=O)CNC(=O)c2ccc(Cl)cc2Cl)cc1,-0.5% (inactive)
8,O=S1(=O)CCOC[C@H](CC2CCCCC2)N1Cc1ccc(F)cc1,0.81% (inactive)
9,O=C(CCc1n[nH]c(=O)[nH]c1=O)N/N=C/c1ccc(Br)o1,3.17% (inactive)
10,O=C(COC(=O)c1cc(S(=O)(=O)N2CCCCC2)ccc1Cl)NCc1ccco1,2.03% (inactive)
11,CC(=O)Nc1ccc(N2C(=O)CC(Sc3nccc(C)n3)C2=O)cc1 (stereo not drawn),-1.45% (inactive)
12,CCOc1ccc(CN2CCN(Cc3ccon3)CC2CCO)cc1 (stereo not drawn),7.67% (inactive)
13,CC(=O)c1ccc2c(c1)OCCOCCOc1ccc(C(C)=O)cc1OCCOCCO2,1.09% (inactive)
14,COc1ccc(C(CNC(=O)c2ccc(S(=O)(=O)Nc3ccccc3C)cc2)N2CCOCC2)cc1 (stereo not drawn),0.05% (inactive)
15,O=C(NNC(=O)c1ccc(-n2cncn2)c([N+](=O)[O-])c1)c1ccccc1,-1.38% (inactive)
16,O=C(CN1C(=O)CC(c2ccccc2)S(=O)(=O)c2ccccc21)NC1CCCC1 (stereo not drawn),4.27% (inactive)
17,O=C(CCC(=O)c1cccs1)Nc1nc2ccccc2s1,0.06% (inactive)
18,CCN(C(=O)CN1C(=O)/C(=C/c2ccc(F)cc2)SC1=S)C1CCS(=O)(=O)C1 (stereo not drawn),1.08% (inactive)
